Bioassay records (PubChem BioAssay)
Rows were chosen to be rich in hits. Some 11% of all compounds tested hit in one or more screens of this group.
G9a inh = qHTS Assay for Inhibitors of Histone Lysine Methyltransferase G9a; Histone-lysine N-methyltransferase EHMT2 (Homo sapiens), Q96KQ7; G9a H3K9 monomethylation, AlphaScreen, 2 h; Potency, µM (series often up to 102 µM), usual class: inhibitors; actives 8.8% (n = 350,000); also: nearly all actives have a fitted effect of over 75% in size
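AlphaScreen detection with an anti-monomethyl H3K9 antibody quantified product after a 2 h room-temperature reaction containing 500 nM biotinylated H3K9 peptide, 20 µM SAM and 20 nM enzyme, which had been preincubated 15 min with compound.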
L3MBTL1 block = qHTS Assay for the Inhibitors of L3MBTL1; AlphaScreen L3MBTL1–H3K9me1 peptide binding; Lethal(3)malignant brain tumor-like protein 1 (Homo sapiens), Q9Y468; Potency, µM (top dose mostly 57.1 µM), most hits filed as inhibitors; AID 485360, 2010; actives 0.66% (n = 230,000); also: nearly all actives have a fitted effect of over 60% in size
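Displacement of a biotinylated histone H3(1-15) peptide monomethylated at Lys9 (75 nM) from L3MBTL1 (50 nM) was measured by AlphaScreen after a 30 min room-temperature compound incubation; cefsulodin titration served as intraplate control.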
JMJD2A Tudor inh = qHTS Assay for Inhibitors of JMJD2A-Tudor Domain | actives 4.4% (n = 390,000) | AID 504339, 2011 | Lysine-specific demethylase 4A (Homo sapiens), O75164 | Potency, µM (top dose mostly 114 µM), usual class: inhibitors | AlphaScreen JMJD2A-Tudor / H3K4me3 peptide binding; also: nearly all actives have a fitted effect of over 50% in size
Target sequence (O75164 whole entry, looked up, the tested form may be a part): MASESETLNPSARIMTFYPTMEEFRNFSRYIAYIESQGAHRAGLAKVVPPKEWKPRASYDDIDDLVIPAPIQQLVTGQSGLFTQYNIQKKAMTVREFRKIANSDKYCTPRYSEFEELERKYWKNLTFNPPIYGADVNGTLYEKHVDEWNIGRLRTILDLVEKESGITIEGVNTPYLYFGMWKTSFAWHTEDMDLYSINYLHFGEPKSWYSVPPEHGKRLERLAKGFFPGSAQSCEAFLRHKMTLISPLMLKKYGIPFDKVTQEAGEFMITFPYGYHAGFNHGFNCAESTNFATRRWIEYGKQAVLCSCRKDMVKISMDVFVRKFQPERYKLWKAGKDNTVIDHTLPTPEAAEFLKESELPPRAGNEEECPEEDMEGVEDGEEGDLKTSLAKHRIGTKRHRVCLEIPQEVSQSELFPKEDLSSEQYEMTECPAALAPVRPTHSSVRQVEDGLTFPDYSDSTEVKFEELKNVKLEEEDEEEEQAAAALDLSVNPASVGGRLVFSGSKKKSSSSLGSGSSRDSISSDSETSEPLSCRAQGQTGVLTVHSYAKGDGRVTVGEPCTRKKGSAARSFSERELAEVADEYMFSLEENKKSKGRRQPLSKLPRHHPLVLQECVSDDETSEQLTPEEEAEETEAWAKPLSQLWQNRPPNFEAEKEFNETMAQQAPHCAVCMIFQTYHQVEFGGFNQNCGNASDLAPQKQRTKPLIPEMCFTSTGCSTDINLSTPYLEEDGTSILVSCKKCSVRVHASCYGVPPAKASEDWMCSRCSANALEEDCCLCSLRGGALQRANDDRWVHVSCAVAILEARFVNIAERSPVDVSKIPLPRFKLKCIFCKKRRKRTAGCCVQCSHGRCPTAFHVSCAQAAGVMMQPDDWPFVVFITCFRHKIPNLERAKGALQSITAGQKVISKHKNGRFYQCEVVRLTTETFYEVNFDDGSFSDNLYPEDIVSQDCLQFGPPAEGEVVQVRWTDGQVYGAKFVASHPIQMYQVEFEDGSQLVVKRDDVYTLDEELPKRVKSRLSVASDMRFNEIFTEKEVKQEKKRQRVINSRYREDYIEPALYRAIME
HP1b chromo inh = HTS for Inhibitors of HP1-beta Chromodomain Interactions with Methylated Histone Tails. Chromobox protein homolog 1 (Homo sapiens), P83916. AlphaScreen HP1-beta / biotin-H3K9me3 peptide binding. Potency, µM (titrated, usually from 114 µM), usual class: inhibitors. actives 0.56% (n = 390,000). AID 540317, 2011; also: nearly all actives have a fitted effect of over 70% in size
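AlphaScreen: HP1-beta (50 nM) preformed 30 min with biotin-H3(1-18)K9me3 peptide (50 nM) in PBS pH 7.4, 0.01% Tween-20. Compound added for 30 min at RT, then streptavidin donor/nickel chelate acceptor beads (10 ug/mL) for 30 min.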
BAZ2B block = qHTS Assay for Inhibitors of BAZ2B; Bromodomain adjacent to zinc finger domain protein 2B (Homo sapiens), Q9UIF8; AlphaScreen BAZ2B-H3K14Ac peptide displacement; Potency, µM (top dose mostly 114 µM), actives largely listed as inhibitors; actives 4.4% (n = 360,000); AID 504333, 2011; also: nearly all actives have a fitted effect of over 60% in size
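AlphaScreen displacement of biotin-H3(5-23)K14Ac peptide (50 nM final) from BAZ2B (50 nM final) in PBS pH 7.4, 0.01% Tween-20; complex preformed 30 min RT, then compounds (top 110 uM) 30 min RT, beads 20 min dark.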
Each line names hits and unclear results; the compound was inactive in the other large screens. Calls follow the shape of the dose curve; as a rule, active = well fitted inhibition curve with a large enough effect; inconclusive = small, poorly fitted or top-dose-only effect; inactive = no such curve, though single readings can be large or run the other way.

O=C(OCc1ccccc1)[C@@H]1COC(c2ccc(Br)cc2)=N1	none (no result: L3MBTL1 block, JMJD2A Tudor inh, HP1b chromo inh, BAZ2B block)
Cc1ccc(C(=O)C2=C(O)C(=O)N(Cc3ccco3)C2c2cccc(Br)c2)o1 (centres undefined)	G9a inh inconclusive, JMJD2A Tudor inh inconclusive, BAZ2B block inconclusive (no result: L3MBTL1 block)
Brc1cccc(CSc2nnc(-c3ccncc3)o2)c1	G9a inh 45µM (no result: L3MBTL1 block)
Oc1ccc(/C=N/Nc2ncc(Br)cn2)c(O)c1	L3MBTL1 block inconclusive, JMJD2A Tudor inh inconclusive, BAZ2B block 14.1µM
CCOc1ccc(C2/C(=C(/O)c3ccc(S(=O)(=O)N4CCCCC4)cc3)C(=O)C(=O)N2CCCOC)cc1OC (centres undefined)	G9a inh 79.4µM (no result: L3MBTL1 block)
O=c1c2ccccc2sn1-c1ccc(F)cc1	JMJD2A Tudor inh 13µM, BAZ2B block 4.5µM
Cc1c(Nc2cc(Cl)c3nonc3c2[N+](=O)[O-])c(=O)n(-c2ccccc2)n1C	G9a inh 7.1µM (no result: L3MBTL1 block)
CC(=O)C(Sc1nc(N(C)C)nc(N(C)C)n1)C(=O)Nc1ccccc1 (centres undefined)	G9a inh inconclusive
Nc1ccc(C(CC(=O)O)n2cccc2)cc1 (centres undefined)	G9a inh inconclusive, JMJD2A Tudor inh inconclusive, HP1b chromo inh inconclusive, BAZ2B block 79µM (no result: L3MBTL1 block)
Cc1ccc(OCCSc2nc3ccc(NC(=O)c4ccc5c(c4)OCO5)cc3s2)cc1	none (no result: L3MBTL1 block)
COc1cccc2sc(N3CCN(C(=O)CCS(=O)(=O)c4ccc(F)cc4)CC3)nc12	none (no result: L3MBTL1 block)
COc1ccc(OC)c(NC(=O)c2csnn2)c1	G9a inh 14µM, JMJD2A Tudor inh inconclusive, BAZ2B block inconclusive (no result: L3MBTL1 block)
O=C(Cc1ccc(Br)cc1)Nc1ccc(S(=O)(=O)NCC2CCCO2)cc1 (centres undefined)	JMJD2A Tudor inh 22.4µM
CC(=O)Nc1nc(-c2ccccc2)c(-c2ccccc2)s1	none (no result: G9a inh, L3MBTL1 block, BAZ2B block)
O=C(Nc1cc(Cl)ccc1-n1cncn1)c1cncc(Br)c1	none
CC1CCN(C(=O)CSc2nnc3c(n2)[nH]c2ccccc23)CC1	JMJD2A Tudor inh inconclusive (no result: L3MBTL1 block)
COC(=O)c1c(N)n(-c2ccc(N3CCOCC3)cc2)c2nc3ccccc3nc12	G9a inh 10µM, BAZ2B block inconclusive (no result: JMJD2A Tudor inh, HP1b chromo inh)
COCCSc1ccccc1C(=O)NCC1CCCO1 (centres undefined)	G9a inh 6.3µM (no result: L3MBTL1 block)
CN1CCCN(Cc2cccc3ccccc23)CC1	JMJD2A Tudor inh 25µM, HP1b chromo inh inconclusive, BAZ2B block 56µM (no result: G9a inh)
CCOC(=O)C1CCCN(Cc2ccccc2OCC)C1 (centres undefined)	G9a inh inconclusive, JMJD2A Tudor inh 5.62µM, HP1b chromo inh inconclusive, BAZ2B block inconclusive
COc1ccc(-c2nc(SCC(=O)NCCc3ccccc3)n[nH]2)cc1	none (no result: L3MBTL1 block)
CC1=C(Nc2ccc(C(=O)O)cc2)C(=O)c2ccccc2C1=O	G9a inh inconclusive, JMJD2A Tudor inh inconclusive, BAZ2B block 44.7µM (no result: L3MBTL1 block)
CC1=C(SCCC#N)S/C(=C2\SC(C)=C(SCCC#N)S2)S1	G9a inh 1.3µM, JMJD2A Tudor inh 56µM, HP1b chromo inh inconclusive
CNC(=S)N(CCc1c(C)[nH]c2ccc(C)cc12)Cc1ccc(OC)c(OC)c1	G9a inh 50.1µM, JMJD2A Tudor inh inconclusive, BAZ2B block 31.6µM
Cc1ccc(Cn2c(SCc3ccc(C(=O)N4CCCCCC4)cc3)nc3ccncc32)cc1	none (no result: L3MBTL1 block)
S=c1[nH]nc(COc2ccccc2)n1-c1ccc(Cl)cc1	none (no result: G9a inh, L3MBTL1 block, BAZ2B block)
Cc1ccc(C(C)C)cc2c(C)ccc1-2	G9a inh 12.6µM, JMJD2A Tudor inh 28.2µM, HP1b chromo inh 22.4µM (no result: L3MBTL1 block, BAZ2B block)
O=C(O)c1cn(-c2ccc(N3CCCC3)c(F)c2)c2c(F)c(F)c(F)cc2c1=O	G9a inh 45µM, JMJD2A Tudor inh inconclusive (no result: L3MBTL1 block)
COc1ccc(CCNC(=O)Cn2cc(S(=O)(=O)Cc3ccccc3Cl)c3ccccc32)cc1OC	none (no result: L3MBTL1 block)
COc1ccc(-c2csc(NC(=O)c3ccoc3C)n2)cc1	G9a inh 50µM, BAZ2B block inconclusive
CCn1c(=O)c(C(=O)NCCN2CCCCC2)c(O)c2ccccc21	G9a inh 56µM, BAZ2B block inconclusive
